# DT40 TDP1 CPT: growth inhibition of DT40 Tdp1-/-;hTDP1 cells with camptothecin (screen for TDP1 inhibitors); chicken DT40 Tdp1-/-;hTDP1 cells + 20 nM CPT, ATP luminescence, 48 h; Potency, µM (top dose mostly 46.2 µM), for the others: top-dose activity change, negative = growth inhibition, most hits filed as inhibitors; actives 12% (n = 420,000); note: nearly all actives have a fitted effect of over 55% in size
#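 Chicken DT40 Tdp1-/- cells stably complemented with human TDP1 were seeded at 400 cells/well in medium containing 20 nM camptothecin, exposed to pin-transferred compounds, and grown at 37 °C for at least 48 hr. Viability was read as ATP luminescence.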
# TDP1 inh: inhibitors of human tyrosyl-DNA phosphodiesterase TDP1; recombinant TDP1, AlphaScreen DNA substrate cleavage; Potency, µM (titrated, usually from 130 µM), for inactives: top-dose activity change, negative = inhibition, actives largely listed as inhibitors; actives 0.28% (n = 350,000); Q9NUW8; note: nearly all actives have a fitted effect of over 40% in size
#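 AlphaScreen read-out: signal falls as enzyme removes the 3' tyrosine-FITC from a 5'-biotinylated DNA oligo (15 nM, 5 min, RT). Enzyme was E. coli-made recombinant Tdp1 at 1 nM, exposed to compound for 15 min beforehand; beads 10 ug/ml, 10 min.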
# VDR inhibitor: vitamin D3 receptor (human) inhibition. P11473. Potency, µM, for the others: max response, negative = inhibition, actives largely listed as inhibitors. actives 0.93% (n = 400,000). AID 504847. VDR-SRC2-3 peptide fluorescence polarization, 2 h
#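 Measured by FP: displacement of SRC2-3 coactivator peptide from VDR by library compounds, following a two-hour ambient incubation.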
# PLK1 PBD inh: PLK1 (human) polo-box domain binding inhibition. P53350. Plk1 PBD binding of FITC phosphopeptide, fluorescence polarization. Potency, µM, for inactives: max response, negative = inhibition, hits mostly inhibitors. actives 2.8% (n = 360,000); note: series mostly up to about 57 µM; nearly all actives have a fitted effect of over 65% in size
# GCN5L2 inh: blocks human GCN5L2 histone acetyltransferase; actives 0.21% (n = 390,000); GCN5L2 HAT assay, ThioGlo1 CoA-SH fluorescence; Potency, µM (highest dose often 58.9 µM), for the others: top-dose activity change, negative = inhibition, most hits filed as inhibitors; AID 504327
# Target sequence (Q92830 whole entry, looked up): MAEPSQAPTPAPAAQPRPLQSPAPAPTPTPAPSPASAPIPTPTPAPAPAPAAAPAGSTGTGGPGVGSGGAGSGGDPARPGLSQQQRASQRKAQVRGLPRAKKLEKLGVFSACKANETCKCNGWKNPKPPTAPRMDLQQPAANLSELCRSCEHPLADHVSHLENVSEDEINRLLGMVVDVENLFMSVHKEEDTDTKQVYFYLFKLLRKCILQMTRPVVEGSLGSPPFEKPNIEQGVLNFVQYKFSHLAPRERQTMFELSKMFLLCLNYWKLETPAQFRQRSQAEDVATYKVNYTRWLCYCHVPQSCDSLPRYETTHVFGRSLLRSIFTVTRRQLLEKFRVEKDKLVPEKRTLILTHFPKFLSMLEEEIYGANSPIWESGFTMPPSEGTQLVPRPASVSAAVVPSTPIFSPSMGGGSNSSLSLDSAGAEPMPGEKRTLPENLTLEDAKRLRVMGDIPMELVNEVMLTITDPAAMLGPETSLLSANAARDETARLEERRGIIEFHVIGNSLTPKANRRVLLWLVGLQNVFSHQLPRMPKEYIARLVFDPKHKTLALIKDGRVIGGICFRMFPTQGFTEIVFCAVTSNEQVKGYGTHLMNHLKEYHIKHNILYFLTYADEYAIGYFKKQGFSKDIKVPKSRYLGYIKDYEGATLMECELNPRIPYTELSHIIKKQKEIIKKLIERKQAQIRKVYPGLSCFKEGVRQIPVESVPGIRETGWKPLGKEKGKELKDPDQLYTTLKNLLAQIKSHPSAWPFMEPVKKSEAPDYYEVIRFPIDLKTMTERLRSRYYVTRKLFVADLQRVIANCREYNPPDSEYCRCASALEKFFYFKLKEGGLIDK
#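 Enzyme at 20nM final was mixed with library compounds for 15 min at room temperature. Peptide H3(1-25) at 75uM, acetyl-CoA at 70uM and ThioGlo1 at 50uM were then added. Plates were read immediately and after 20 min (Ex340nm/Em540nm).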
# DT40 TDP1 no CPT: qHTS for Inhibitors of human tyrosyl-DNA phosphodiesterase 1 (TDP1): qHTS in cells in absence of CPT. DT40 Tdp1-/- hTDP1 cells, no CPT, ATP luminescence, 48 h. Potency, µM (top dose mostly 46.2 µM), for inactives: top-dose activity change, negative = growth inhibition, hits mostly inhibitors. actives 15% (n = 420,000); note: nearly all actives have a fitted effect of over 55% in size
#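 Readout: luminescence from CellTiter-Glo after 30 min in the dark at RT. Cells: DT40 Tdp1-/- with stable hTDP1, 400/well. Exposure: compounds alone, ≥48 hr, 37 °C.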
# Numbers without * were called inactive; ? = inconclusive; nt = not tested or not shown; [ ] = dose if it differs, or a comment. Rows were chosen to be rich in hits. Some 18% of all compounds tested hit in one or more screens of this group. Calls come from the whole dose curve; as a rule, active = well fitted curve in the direction sought with a large enough effect; inconclusive = small, poorly fitted or top-dose-only effect, or another doubt; inactive = no such curve, though single readings can be large; an effect the other way counts as inactive or inconclusive. % is set by controls: 0 for no effect and ±100 for the full control effect; potency is the fitted concentration of half-maximal effect.
SMILES,DT40 TDP1 CPT,TDP1 inh,VDR inhibitor,PLK1 PBD inh,GCN5L2 inh,DT40 TDP1 no CPT
CCOC(=O)c1ccc(NC(=O)NCCOCCn2c(=O)oc3ccccc32)cc1,?,7%,5%,nt,-7%,?
Cc1cccc(CN2CCN(C3CN(Cc4ccc([N+](=O)[O-])cc4)S(=O)(=O)C3)CC2)c1 (stereo not given),16µM*,nt,nt,-1%,nt,23µM*
O=c1ccn([C@@H]2O[C@H](COS(=O)(=O)O)[C@@H](O)[C@H]2O)c(=O)[nH]1,5.2µM*,2%,-5%,-9%,-6%,4.1µM*
Cc1nc2c(C(=O)O)cnn2c(C)c1Cc1ccccc1F,-18%,6%,-6%,-2%,?,-4%
O=C(CC1C(=O)NCCN1CC1CCCCC1)NCc1ccc(F)cc1F (stereo not given),-1%,3%,-16%,-13%,0%,-18%
COc1cccc(CNn2c(-c3cccc(C)c3)nc3ccccc3c2=O)c1O,?,-4%,3%,-4%,-19%,?
CN(CC(=O)Nc1ccccc1Cl)C(=O)c1cc2c(s1)CCCCC2,?,nt,4%,-6%,nt,16µM*
O=C(O)Cn1c(-c2ccccc2)nc2ccccc21,-18%,-1%,-6%,27µM*,-3%,-10%
CCSc1nnc(NC(=O)CC(C)C)s1,-2%,-1%,0%,-4%,-9%,5%
O=C(Oc1c(Br)cc(C(=S)N2CCOCC2)cc1Br)c1ccc(Cl)cc1,?,3%,?,6.7µM*,-15%,?
Cc1cccc(NC(=O)CSc2nc3ccc(N4C(=O)c5ccccc5C4=O)cc3s2)c1C,?,-4%,-9%,?,26%,1%
O=C(Nc1ccc(-c2nc3ccccc3[nH]2)cc1)c1cccc(N2C(=O)CCC2=O)c1,?,0%,-2%,-5%,-8%,12µM*
CCOC(=O)N=Nc1c2ccccc2c2nc3no[nH]c3nc12,0.41µM*,0%,-12%,-7%,-4%,1.3µM*
Cc1cccc(C)c1NC(=O)c1oc2c(c1C)-c1nn(Cc3ccccc3)cc1CC2,18µM*,5%,6%,nt,2%,15µM*
c1ccc(CN(Cc2ccccc2)C(c2ccnc3ccccc23)c2nnnn2-c2ccc3c(c2)OCCO3)cc1 (stereo not given),?,nt,nt,2%,nt,23µM*
COC(=O)C1=C(C)NC(=O)NC1c1ccc(N2CCC(c3ccccc3)=N2)cc1 (stereo not given),?,nt,?,27µM*,-20%,?
O=C(NC1CCN(S(=O)(=O)c2ccccc2)CC1)c1ccc(F)cc1,-4%,nt,2%,-1%,-2%,-11%
O=C(Oc1nsnc1N1CCOCC1)N(c1ccccc1)c1ccccc1,6%,4%,8%,0%,-5%,-16%
O=C(Nc1cccc2ccccc12)C12CC3CC(C1)CC(n1cnc([N+](=O)[O-])n1)(C3)C2,23µM*,4%,13%,-4%,-4%,26µM*
CCOCCc1nn2c(=O)cc(CSCC(=O)Nc3cc(C)cc(C)c3)nc2s1,12%,1%,0%,-9%,-1%,1%
Cc1c(Cl)cccc1NC(=O)c1ccc(NC(=O)N2CCSc3ncccc32)cc1,?,8%,16%,nt,-10%,?
COc1ccc(CCNC(=O)Cn2nnc(C(=O)Nc3cc(C)ccc3C)c2N)cc1OC,?,1%,4%,-1%,-14%,-30%
CCSc1nc2c(c(=O)n1Cc1ccccc1)SC(C)C2 (stereo not given),12µM*,9%,22%,-8%,0%,?
Cc1ccc(S(=O)(=O)n2nc(-c3ccco3)nc2N)cc1,13%,6%,1%,-5%,-5%,7%
CN(C1CCCCC1)S(=O)(=O)c1ccc2c(c1)c(=O)c(C(=O)N1CCN(c3ccccc3)CC1)cn2C,-11%,7%,4%,nt,0%,0%
SMILES,DT40 TDP1 CPT,TDP1 inh,VDR inhibitor,PLK1 PBD inh,GCN5L2 inh,DT40 TDP1 no CPT
COc1ccc(C(=O)C2CCCN(C(=O)c3noc4c3CCCC4)C2)c(C)c1 (stereo not given),?,1%,-8%,-16%,-11%,21µM*
O=C(COc1ccc2ccccc2c1)NCCn1ccc2ccccc21,?,2%,-11%,-6%,-5%,21µM*
O=C(CCCOc1ccccc1)Nc1nc2ccccc2[nH]1,-3%,0%,9%,-6%,2%,-26%
Cc1cccc(OCCn2c(NC(=O)c3ccco3)nc3ccccc32)c1,26µM*,9%,-8%,-4%,-6%,?
COc1ccccc1N1CCN(CCCCOc2c(OC)cccc2OC)CC1,?,nt,-4%,2%,-14%,-20%
COc1ccc2nnc(-c3ccccc3)n2n1,-12%,5%,-2%,0%,0%,-23%
COC(=O)c1c(SCC(=O)Nc2cccc(C(F)(F)F)c2)[nH]c2ccccc2c1=O,5.8µM*,3%,18%,nt,-2%,5.8µM*
CCCOc1ccc(/C=C/c2c([N+](=O)[O-])c(=O)n(C)c(=O)n2C)cc1,-22%,4%,5%,-1%,-5%,-17%
COC(=O)c1ccccc1NC(=O)Cn1nc(C)c2nn(-c3ccc(Cl)cc3)c(C)c2c1=O,21µM*,3%,7%,nt,-2%,26µM*
Nc1c(C(=O)Nc2ccccc2)sc2nc(-c3cccnc3)ccc12,nt,nt,nt,nt,0%,nt
CCCCN(C)CC(O)Cn1cc(/C=C/C(=O)c2ccc(OC)c(OC)c2)c2ccccc21 (stereo not given),18µM*,8%,15%,nt,-14%,21µM*
CCOC(=O)c1c(C)[nH]c(C)c1C(=O)CSc1nc2ccccc2c(=O)n1-c1ccc(Cl)cc1,16µM*,4%,-8%,-6%,-15%,18µM*
Cc1c2cnn(-c3ccccc3)c(=O)c2c(C)n1CCCC(=O)Nc1ccc(F)cc1F,?,5%,1%,nt,-6%,16µM*
CN1CCN(c2ncc3nc(-c4cccs4)c(=O)n(C[C@H]4CCCO4)c3n2)CC1,12µM*,nt,0%,nt,?,5.2µM*
CC1CCN(C(=O)c2cc3nc(-c4ccccc4)cc(-c4ccccc4)n3n2)CC1,16µM*,nt,3%,-7%,-5%,29µM*
COc1ccc(OC)c(NC(=O)CN(c2ccc(C(C)C)cc2)S(=O)(=O)c2c(C)noc2C)c1,?,2%,0%,-3%,-11%,?

# Screens deposited in PubChem BioAssay by National Center for Advancing Translational Sciences (NCATS).
